Data taken from PubChem BioAssay AID2401 (Southern Research Specialized Biocontainment Screening …, 2010).
The whole screen tested about 2,200 compounds, of which about 530 (24%) were called active. The list is a sample of the results. Measured potencies and affinities stand elsewhere. Unmarked numbers belong to inactive results.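 Rule for the calls: active = inhibition above a set limit at one or more concentrations of the dose series; inactive = inhibition under that limit at every dose.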

Test: S. Typhimurium nonspecific reporter signal inhibition – Salmonella Typhimurium, GFP fluorescence, counter-screen for PhoP regulon inhibitor project, dose response (AID 2401);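 note: S. typhimurium with Mg-insensitive nmpC-GFP reporter grown at 10 µM Mg2+; drop in reporter fluorescence reflects general culture growth inhibition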
Conditions: 4 h; series mostly up to 150 µM; inhibition: at the top concentration

| SMILES | inhibition [%] |
| --- | --- |
| Cc1ccc(Nc2cc(=O)[nH]c(=O)[nH]2)c(C)c1 | 24.1 |
| O=C(O)C1CCC(N2C(=O)C3CCCCC3C2=O)CC1 (centres undefined) | -2.47 |
| Cc1cc(C(=O)CSc2nnnn2C)c(C)n1-c1ccc2c(c1)OCCO2 | -3.11 |
| Cc1ccc(-c2cc(C(=O)Nc3nccs3)c3ccccc3n2)o1 | 15.4 |
| O=C(OCc1ccccc1)Oc1cncc(C(=O)O)c1 | 3.03 |
| C=COC(=O)CSc1snc(SCC(=O)OC)c1C#N | -0.38 |
| C=CCSc1ncnc2sc(C)c(C)c12 | 2.54 |
| COc1ccc(NC(=O)CCNS(=O)(=O)c2ccc3c(c2)CCC(=O)N3)cc1 | -5.16 |
| CN1CCCC(OC(=O)c2ccc3c(c2)OCCO3)C1 (centres undefined) | -6.95 |
| N#Cc1ccc(N=c2ssnc2Cl)cc1 | -3.37 |
| CC(C)(C)n1ncc2c(=O)n(CC(=O)Nc3ccc4c(c3)OCO4)cnc21 | 0.07 |
| Cc1ccccc1Cn1c(=N)n(CC(=O)c2ccco2)c2ccccc21 | -25 |
| N=c1n(CC(=O)c2ccc([N+](=O)[O-])cc2)c2ccccc2n1Cc1ccccc1 | -6.91 |
| Cc1ccc(/C=C/c2ccc(=O)n(Cc3ccccc3Cl)n2)cc1 | -10.7 |
| COc1ccc(-n2c(=O)c3ccccc3n(CC(=O)Nc3cc(C)on3)c2=O)cc1OC | -20.3 |
| Cc1cc(-c2c(C)n([O-])c(C)c(C)[n+]2=O)ccc1F | -19 |
| CCOC(=O)c1c(-c2ccc(C)o2)csc1N | -7.66 |
| CCOC(=O)c1ccccc1C(=O)N1CCOCCOCCOCC1 | -15.8 |
| COc1ccc(C(=O)Nn2c(SCC(=O)N3CCC(C)CC3)nc3ccccc3c2=O)cc1 | -0.43 |
| Cc1ccc2nc(C)c(CN3CCN(c4ccc([N+](=O)[O-])cc4Cl)CC3)n2c1 | 12.8 |

| SMILES | inhibition [%] |
| --- | --- |
| Cc1ccc(NS(=O)(=O)c2ccc(N3C(=O)CCC3=O)cc2)cc1 | -30.7 |
| O=S(=O)(Nc1ccc2c(c1)nc1n2CCN(Cc2ccccc2)C1)c1ccc(F)cc1 | -2.47 |
| CSc1cccc(NC(=O)COc2cccc3ccccc23)c1 | 6.13 |
| O=S(=O)(NC1=NCCCCC1)c1cccs1 | -13.8 |
| O=C1CSc2ccccc2N1Cc1ccc(F)cc1 | -25.6 |
| O=C(c1ccccc1S(=O)(=O)NCc1ccccc1)N1CCCC1 | -22.7 |
| COc1ccc(C2CC(c3ccccc3)=NN2c2ccc(/C=N/NC(=O)c3ccncc3)cc2)cc1 (centres undefined) | 16.4 |
| NC(=O)c1c(N)sc2c1CCCCC2 | 12.1 |
| CCOC(=O)C1=C(C)NC(=S)NC1c1ccc(OC(=O)c2ccco2)cc1 (centres undefined) | -2.57 |
| Cn1c(C(O)c2ccc(Br)cc2)nc(Cl)c1Cl (centres undefined) | -2.83 |
| CN(C)C=NC(=O)c1[nH]c2ccc(Cl)cc2c1-c1ccccc1 | -5.43 |
| Clc1ccc(OCCN2CCN(c3ncnc4sccc34)CC2)cc1 | -6.81 |
| O=C(Cc1ccc(Cl)cc1)NNS(=O)(=O)c1ccc([N+](=O)[O-])cc1 | 0 |
| N[C@H](CSCc1ccccc1)C(=O)Nc1ccc([N+](=O)[O-])cc1 | -8.41 |
| O=C(O)CCCCCN1C(=O)c2ccc(C(=O)O)cc2C1=O | -20.1 |
| CCOC(=O)c1c(C)[nH]c(C)c1C(=O)CSc1ncccn1 | -16.1 |
| COc1ccc(NC(=O)CSc2nccn2-c2ccccc2)cc1 | -15.4 |
| COc1cc(OC)c(NC(=O)Nc2ccc(OC)c(OC)c2)cc1Cl | 10.1 |
| O=[N+]([O-])c1nn(-c2cccc(Cl)c2)n(O)c1=NCc1cccnc1 | 5.14 |
| O=c1c(Cl)c(Cl)cnn1-c1ccccc1 | 18.9 |

| SMILES | inhibition [%] |
| --- | --- |
| CC1(C)CC(=O)C(C=Nc2ccc(Cl)cn2)=C(O)C1 | 7.22 |
| Cn1cccc1CC(=O)NNC(=S)Nc1ccc(Cl)cc1 | 8.8 |
| Cc1cn([C@H]2C[C@H](N=[N+]=[N-])[C@@H](CO)O2)c(=O)[nH]c1=O | -4.31 |
| Cc1c(C)n(Cc2ccccc2)c2ncnc(NN)c12 | 9.09 |
| CCOCc1nnc(NC(=O)COC)s1 | -6.16 |
| O=c1c2ccccc2nnn1Cc1ccccn1 | 4.75 |
| c1ccc(Oc2cc(-c3ccccc3)ncn2)cc1 | -7.11 |
| Oc1ccccc1NCC(O)Cn1ccc2ccccc21 (centres undefined) | 15.1 |
| Cc1ccc2nc(Cc3ccc(N)cc3)[nH]c2c1 | 29.3 |
| COc1ccccc1NS(=O)(=O)c1cccc(C(=O)N/N=C/c2c(C)nn(-c3ccccc3)c2N2CCCC2)c1 | 6.1 |
| CCOc1ccc(S(=O)(=O)Nc2ccc(C(=O)N/N=C/c3c(C)nn(-c4ccccc4)c3N3CCCC3)cc2)cc1 | 17.9 |
| Cc1ccc(C(=O)N/N=C/c2ccc([N+](=O)[O-])s2)cc1 | -4.76 |
| O=C(NC(=S)N1CCN(c2c(Cl)cccc2[N+](=O)[O-])CC1)c1cccs1 | -24 |
| O=C(c1ccccc1)c1nc2ccccc2n(CCCn2c(=O)c(C(=O)c3ccccc3)nc3ccccc32)c1=O | -19.2 |
| CCc1cccc(C)c1NC(=S)NCc1cccn1C | 21.8 |
| COc1cccc2[nH]c3c(N4CCN(Cc5ccc6c(c5)OCO6)CC4)ncnc3c12 | -6.03 |
| O=C(NCc1ccco1)C1CC(=O)N(CCc2ccccc2)C1 (centres undefined) | 9.58 |
| N#C/C(=C\c1ccc(F)c(F)c1)C(=O)NC1CCCCC1 | -10.3 |
| CCSc1nc(C2CC2)cc(-c2cccs2)c1C#N | -18.4 |
